# Compound activity as filed in PubChem BioAssay.
# MsrA inhibitor: inhibits bovine methionine sulfoxide reductase A | purified bovine MsrA, absorbance read-out | inhibition, % at 15.5 µM | 360,000 compounds, 0.75% hits | AID 651718;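 further: 0% = vehicle wells with enzyme and 100% = reference inhibitor wells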
# NadD block: inhibitors of Staphylococcus aureus NadD; purified NadD enzyme, colorimetric absorbance read-out; inhibition, % at 20 µM; 360,000 compounds, 0.78% hits; AID 602399; in the data active means inhibition above about 26%
# rCAG binder: binds r(CAG) RNA repeats; r(CAG) RNA repeat, TO-PRO-1 dye displacement fluorescence; inhibition, % at 3 µM; 370,000 compounds, 1.3% hits;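 active means inhibition above the plate cutoff, the mean of all test compounds on that plate plus 3 SD, cut at about 35% in these data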;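 further: 0% = DMSO alone and 100% = 100 µM mitoxantrone as full dye displacement; higher means more dye released from RNA so lower well fluorescence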
# bovine MsrA act: activates bovine MsrA enzyme; purified bovine MsrA, absorbance read-out; 360,000 compounds, 0.3% hits; activation, % at 10.6 µM; in the data active means activation above about 7.5%;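 further: 0% = vehicle and 100% = reference activator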
# MsrA conf: confirmation of bovine MsrA inhibitors; shares compounds with MsrA inhibitor; purified bovine MsrA, absorbance read-out; inhibition, % at 15.5 µM; 2,300 compounds, 41% hits;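 further: coupled to thioredoxin reductase with NADPH and selenocystamine and DMSO as substrate; 0% = vehicle only and 100% = full effect of reference inhibitor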
# Numbers without * were called inactive; . = no result given. An excerpt weighted towards active compounds, which were near 2.7% of everything screened. Unless noted, no stated cut-off is given here; in the data, active means inhibition above about 4.5%; inactive means the rest.
SMILES,MsrA inhibitor,NadD block,rCAG binder,bovine MsrA act,MsrA conf
CCOC(=O)C(/C=C(\C#N)C(=O)OCC)=C(/N)N1CCN(c2ccccc2)CC1,6.8*,-6,-7,-3,5.3*
N=C1/C(=C/c2ccc(OCc3ccccc3)cc2)C(=O)N=C2SC(CC(=O)N3CCOCC3)=NN12,1,25,25,-3,.
Fc1ccc(-c2n[nH]c(=S)n2/N=C/c2c[nH]c3ccccc23)cc1,5.3*,4,25,1,1
CCOC(=O)/C(C#N)=C1/C=CN(c2ccccc2)C=N1,5.6*,5,-1,-8,6.0*
COc1ccc(/C=N/NC(=O)c2cccnc2)cc1COc1ccc([N+](=O)[O-])c(C)c1,4.7*,-5,11,-4,1
N#CC1=C(N)Oc2c(ccc3cccnc23)C1c1cccnc1 (stereo unspecified),2,9,4,-3,.
CCOC(=O)/C(C#N)=C1\C=CN(C)C(C)=N1,6.0*,-5,-2,-13,4
COCCCN1C(=O)[C@H](CC(=O)NCCCCc2ccccc2)[C@]2(C(=O)OC)CCCCC=C12,.,.,-1,.,.
CC1=C(C(=O)N2CCOCC2)CC(CC(=O)NCCN2CCOCC2)C(=O)N1Cc1ccc(F)cc1 (stereo unspecified),0,2,0,-2,.
CCC(=O)/C=C1\Sc2ccc(OC)cc2N1CC,5.7*,3,-1,-7,4
O=C(CN1C(=O)NC(Cc2c[nH]c3ccccc23)C1=O)Nc1ccc(F)cc1F (stereo unspecified),0,-3,5,-7,.
Cc1ccsc1/C=N/n1c(C2CCCCC2)n[nH]c1=S,11*,-2,4,-4,6.1*
Cc1cc(=O)oc(C)c1C(=O)NCCC(C)C,5.5*,-4,1,-6,5.0*
Cc1cc(C)c2nc(C(F)(F)F)nc(N3CC(C)OC(C)C3)c2c1 (stereo unspecified),14*,1,-5,-2,21*
CN(C)c1ccc(/C=N/NC(=O)c2ccn(C)n2)cc1,6.3*,-9,-4,-4,4
C=CCN1N=C(/C=C/c2ccc(OC)cc2)CCC1=O,7.8*,-8,-5,-2,4.6*
O=C(N/N=C/c1ccc2ncccc2c1)c1ccco1,5.2*,-4,9,-10,3
Cc1ccc2c3c(c(SCC(=O)Nc4nonc4C)nc2c1)CCCC3,1,-3,3,-3,.
Cc1ccc(/C=N/NC(=O)c2cccs2)s1,6.7*,-4,0,-6,4.9*
Cn1c(=O)c2c(nc(N/N=C/c3ccco3)n2C)n(C)c1=O,6.2*,-1,1,1,6.8*
Cc1ccc(/C=C2\SC(N3CCCCC3)=NC2=O)cc1,5.0*,5,-4,-4,4.8*
CC(C)(C)S(=O)N1Cc2cc(C(=O)NCCCN3CCOCC3)nc(-c3cccc(-c4cc5ccccc5o4)c3)c2[C@@H]1CCO (stereo partly specified),0,-6,7,-1,.
O=C(CN1c2cccc3cccc(c23)S1(=O)=O)NCCc1ccc(F)cc1,-1,-4,1,-4,.
COc1cc(/C=C/c2nc3ccccc3c(=O)[nH]2)ccc1O,7.0*,-2,3,-3,4
C=CCN(CC=C)C(=O)COC(=O)c1ccc(Sc2ncn[nH]2)c([N+](=O)[O-])c1,0,-7,3,2,.
SMILES,MsrA inhibitor,NadD block,rCAG binder,bovine MsrA act,MsrA conf
Cc1[nH]n(-c2ccc(Cl)cc2)c(=O)c1C(=O)c1ccccc1,7.3*,-4,9,-3,0
COc1ccc(S(=O)(=O)Nc2cccc(-c3ccc(N4CCCCCC4)nn3)c2)cc1OC,0,23,12,-4,.
Cc1ccc(NC(=O)Cc2cccc(OC(F)(F)F)c2)c(S(=O)(=O)N2CCOCC2)c1,.,.,-1,.,.
COc1ccc([C@H]2CC(=O)C[C@@H](CCn3nnc4ccccc43)O2)cc1,0,-4,0,-1,.
Oc1ccc(/C=N/Nc2ccc(C(F)(F)F)cn2)cc1,5.5*,-5,5,1,3
Cc1noc(NS(=O)(=O)c2ccc(NC(=O)COc3ccc(C#N)cc3)cc2)c1C,0,-7,13,-5,.
CCOc1ncccc1C(=O)NNC(=O)c1csc(N2CCOCC2)n1,3,-4,-2,-1,.
COC(=O)CSc1nc2sc3c(c2c(=O)n1-c1ccccc1)CCN(C)C3,4.7*,5,10,-11,2
Cc1nc(-c2ccccc2OC(F)(F)F)[nH]c(=O)c1Cl,2,-2,0,-12,.
Cn1c2c(c(=O)n(C)c1=O)C(C(F)(F)F)(C(F)(F)F)N=C(C1CCCCC1)N2,15*,-3,-8,1,12*
CCCCOc1ccc(C(=O)N2CCN(c3ncccn3)CC2)cc1,0,-1,-11,-1,.
NS(=O)(=O)c1ccc(N/N=C/c2ccccn2)c([N+](=O)[O-])c1,5.9*,1,4,-13,4
Cc1ccc(-c2csc3nc(C)n(-n4c(C)ccc4C)c(=O)c23)o1,15*,1,0,-3,12*
CC(=O)c1ccc(N2CCN(C(=O)C3CCCN(S(=O)(=O)c4cnc[nH]4)C3)CC2)cc1 (stereo unspecified),5.1*,3,-3,-6,3
Cc1ccc(-c2cc(C(F)F)nc(N3CCOCC3)n2)cc1,11*,-3,-2,-3,9.7*
CC(C)(C)NC(=O)NC(=O)C[n+]1ccc(Cc2ccc([N+](=O)[O-])cc2)cc1,12*,-11,10,3,1
CCOC(=O)Cc1csc(SCC(=O)Nc2cc(C)ccc2OC)n1,0,-6,-8,-3,.
N/C(=N\N=C\c1ccco1)SC1CC(=O)N(c2ccccc2)C1=O (stereo unspecified),6.8*,-1,5,-4,4
CC(/C=C/c1ccc2c(c1)OCO2)=N/NC(=O)c1cccnc1,7.2*,1,3,-4,5.5*
COC(=O)N=Nc1c(O)[nH]c2ccc(Br)cc12,0,-9,2,-4,.
COC(=O)c1ccccc1NC(=S)NC(=O)C1CC1,12*,-3,-4,-2,11*
COc1cccc(-c2c(C(=O)N/N=C/c3ccco3)nnn2-c2nonc2N)c1,4.9*,3,1,-6,1
Cc1ccc(-c2[nH]nc(N)c2N=Nc2ccccc2C)cc1,0,-6,32,-5,.
O=C1C2C3C=CC(C4CC34)C2C(=O)N1/N=C/c1ccc(-c2ccc(Cl)cc2[N+](=O)[O-])o1 (stereo unspecified),2,9,9,-6,.
COc1ccc(Cl)cc1NC(=O)CCS(=O)(=O)c1ccc(C)cc1,2,-1,-3,-3,.
SMILES,MsrA inhibitor,NadD block,rCAG binder,bovine MsrA act,MsrA conf
CSc1nc2sc3c(c2c(=O)n1C)CCCC3,-2,0,1,-2,.
O=C(NCc1nc2ccccc2[nH]1)C1=C[C@@H](c2ccc(Br)cc2)C[C@@H](OCc2ccc(CO)cc2)O1,0,26,4,-9,.
COc1ccc(NC(=O)Cn2c(=O)oc3cc(S(=O)(=O)N4CCCC4)ccc32)cc1,0,-1,8,2,.
COC(=O)COc1ccc2oc(=O)cc(-c3cc4cccc(OC)c4o3)c2c1,7.4*,-8,10,-5,15*
COc1ccc(/C=N/n2c(C3CCCCC3)n[nH]c2=S)c(OC)c1,8.8*,6,3,1,8.6*
CC(C)CCNC(=O)C1CCN(S(=O)(=O)c2ccc3nc4c(c(C(=O)O)c3c2)CCCCC4)CC1,0,-4,13,-3,.
